# Test results as given in PubChem BioAssay AID463095 (Sanford-Burnham Center for Chemical Genomics, 2010).
# The other results are listed elsewhere or left out. The source made the active and inactive calls.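 How the source made its calls: active means proliferation increase above 40% at any of the four tested concentrations; inactive means the rest.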
# Test: MIN6 insulinoma cell replication enhancers – MIN6 cells, mouse, confirmation (AID 463095)
row,Structure (SMILES),outcome
1,Cc1cc(NC(=O)c2ccco2)c(=O)n(Cc2c(F)cccc2Cl)c1,inactive
2,O=C(Nc1ccc(F)cc1)C1CCCN(S(=O)(=O)c2ccc(-n3cnnn3)cc2)C1 (stereo unspecified),inactive
3,CC(=O)c1ccc(S(=O)(=O)NCc2nnnn2-c2ccccc2)cc1,inactive
4,CC(=O)c1cccc(NC(=O)COc2ccc(S(=O)(=O)N3CCOCC3)cc2)c1,inactive
5,CC1(C)C2CC=C(/C=N/NC(=O)C3CC3)C1C2 (stereo unspecified),inactive
6,Cc1ccccc1CNC(=O)CCC(=O)N1Cc2ccccc2Oc2ncccc21,inactive
7,CCOC(=O)Nc1sc(C(=O)N(C)C)c(C)c1C(=O)OCC,inactive
8,COc1cccc(CNC(=O)C2CCCN(c3ncnc4c3nc3n4CCCCC3)C2)c1 (stereo unspecified),inactive
9,COc1ccc(CCn2c(=N)c(C(=O)NCc3ccco3)cc3c(=O)n4cccc(C)c4nc32)cc1,inactive
10,COc1cccc(CNC(=O)CCC2CCCN(C(=O)c3ccoc3C)C2)c1 (stereo unspecified),inactive
11,Cc1ccc(C(=O)Nc2ccc(NC(=O)c3cccs3)cc2)c(C)c1,inactive
12,S=C(Nc1cccc(Cl)c1)Nc1ccc2cn[nH]c2c1,inactive
13,COc1ccc(-c2nnn(Cc3nc(N)nc(N4CCCCC4)n3)n2)cc1,inactive
14,CC/C(=N/Nc1ccccc1)c1cnnc(SC)n1,inactive
15,COC(=O)Nc1sc2nc(C)cc(C)c2c1-n1cccc1,inactive
16,CC(=O)c1cnc(-c2ccccc2)s1,inactive
17,COc1ccccc1N=Cc1c(O)c2ccccc2oc1=O,inactive
18,C/C(=N\NC(=O)c1ccccc1C)c1ccc(N2CCOCC2)cc1,inactive
19,O=C1c2ccccc2S(=O)(=O)c2cc(N3CCN(c4ccccn4)CC3)ccc21,inactive
20,CCn1c(=O)n(CC)c2cc(N3CCCC3)c(NC(=O)c3ccccc3Br)cc21,inactive
21,COc1cc2c(cc1OC)C(C(=O)NCc1ccco1)C1c3ccccc3CCN1C2=O (stereo unspecified),inactive
